Assay results from PubChem BioAssay.

assay: probe aLAP1 signal on lysate-treated microarray – cell lysate, small-molecule microarray, COS7 lysate, primary screen (AID 1124); details: probe aLAP1, fluorescence, higher = more signal;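 note: lysate comes from COS7 cells expressing LAP1 and is applied at 0.3 µg/mL; score merges spot fluorescence near 667 nm with signal-to-noise over triplicate slides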

Structure (SMILES) | composite z-score
C=CCc1cccc([C@@H]2[C@@H](C)CC[C@H]3C(=O)N4[C@H](c5cccc(CC=C)c5)[C@@H](C)CC[C@H]4C(=O)N23)c1 | 0.035
CCCCCCc1nc(C2CC2)c(C)c2c1[Si](C(C)C)(C(C)C)OC2 | -0.35
CC(C)(C)OC(=O)CC[C@]1(C(=O)NCCN2CCOCC2)N=C(c2ccc(OCCCO)cc2)O[C@H]1c1ccccc1CN=[N+]=[N-] | 0.663
CCOC(=O)C[C@H]1[C@H](OC(=O)c2ccccc2-c2ccccc2)[C@@H](NC(=O)c2ccc(-c3ccccc3)cc2)c2cc(OCCCO)ccc2N1C(=O)Cc1ccc(OC)cc1 | -0.0563
C=CCN1C(=O)[C@@]2(Cc3ccccc3)N=C(c3ccc(OCCCO)cc3)O[C@H]2c2ccccc21 | 0.66
C=CCC(OC(C)=O)[C@@H]1[C@@H](N(Cc2cc3ccccc3o2)C(=O)c2ccc(C)cc2)c2cc(OCCCO)ccc2N1C(=O)c1ccc2ccccc2n1 (stereo partly specified) | -0.348
C=C(C(=O)CC[C@H](OC(=O)c1ccccc1-c1ccccc1C(=O)O)c1ccc(CO)o1)C(C)C | 1.47
O=C(CS)NCCCCCNC(=O)[C@H]1C[C@H]2C(=O)N3CCC[C@H]3C(=O)N2[C@H]1c1ccc(O)cc1 | 1.23
N#Cc1ccc(NN2C(C(O)CCc3ccccc3)C=CC3C(=O)N(c4ccccc4)C(=O)C32)cc1 (stereo unspecified) | 0.647
O=[N+]([O-])c1ccc(C[n+]2ccc3ccc(O)cc3c2)o1 | 0.98
Cc1ccc(S[C@]2(C(=O)NC(C)C)CC(=O)N(Cc3cc(C(F)(F)F)cc(C(F)(F)F)c3)[C@@H]2c2ccc(CO)cc2I)cc1 | 0.917
COC(=O)[C@@]1(Cc2ccccc2N=[N+]=[N-])N=C(c2ccc(OCCCO)cc2)O[C@H]1c1ccccc1CN=[N+]=[N-] | -0.113
O=C(NCc1ccccc1)c1ccc(Br)cc1[N+](=O)[O-] | -0.209
C=C(COC)/C(=C/C[C@H](OC(C)=O)c1ccc(OCCO)cc1)c1cnc2ccccc2c1 | -0.0578
COc1cc2c(cc1OC)CN(C(=O)[C@H]1[C@@H]3C(=O)O[C@@H](c4ccccc4)[C@@H](c4ccccc4)N3[C@@H](c3ccccc3OCCO)[C@]13C(=O)Nc1ccc(C#CC4(O)CCCCCC4)cc13)CC2 | 0.982
COCCOC(=O)N1C(=O)[C@@]2(c3cc(C#CCCO)ccc31)[C@H](c1ccc(O)cc1)N1[C@H](c3ccccc3)[C@H](c3ccccc3)OC(=O)[C@H]1[C@@H]2C(=O)Nc1nc2ccccc2s1 | 0.403
CC[C@H]1C2=C3C(CC[C@H]4C(OC)OC[C@](C)([C@@H]34)N(C(=O)OC(C)(C)C)C2)C(CO)C1CO (stereo partly specified) | 0.903
CN(C)C(=O)[C@@]1(Cc2ccccc2N=[N+]=[N-])N=C(c2ccc(OCCCO)cc2)O[C@H]1c1ccccc1CN=[N+]=[N-] | 1.12

Structure (SMILES) | composite z-score
CC(C)[C@H]1NC(=O)[C@@]23C(=O)N[C@@H](Cc4ccccc4)C2[C@H](C)[C@@]2(C)O[C@H]2C3/C=C/C/C=C\CNC(=O)[C@H](C)NC1=O (stereo partly specified) | -0.258
O=C1c2ccccc2[C@](Cc2ccccc2I)(C(=O)NCc2ccccc2)[C@H](c2ccc(CO)cc2)N1Cc1ccccc1C(F)(F)F | 0.595
O=C1c2ccccc2[C@](Cc2ccccc2I)(C(=O)NCC(F)(F)F)[C@H](c2ccc(CO)cc2)N1Cc1ccccc1C(F)(F)F | 0.494
CCC1=C2CN(Cc3ccccc3Br)[C@@H]([C@@H](O)Cc3ccccc3)C2C=CCC1 (stereo partly specified) | -0.0566
C=CCc1cccc([C@H]2N[C@H](C(=O)O)CC[C@@H]2C)c1 | -0.27
COC(=O)C1=CC(c2ccc(CO)cc2)=CC(c2cccs2)N(Cc2cccc(OC(F)(F)F)c2)C=C1C(=O)OC (stereo unspecified) | 0.641
C=C(CCCC)C(=O)CC[C@@H](OC(=O)c1cccnc1)c1cccc(OCCO)c1 | 0.0475
CO[C@H]1COC(=O)[C@H](Cc2ccccc2)NC(=O)CC=C[C@@H](C)[C@H](OC)COC(=O)CC=C[C@@H]1C | -0.47
COCCOC(=O)N1C(=O)[C@@]2(c3cc(C#CCC(C(=O)OC)C(=O)OC)ccc31)[C@H](C(=O)N1CCN(c3ncccn3)CC1)[C@H]1C(=O)O[C@H](c3ccccc3)[C@H](c3ccccc3)N1[C@@H]2c1ccc(O)cc1 | 0.695
CCCC=C(CCC)[C@@H](NS(=O)(=O)c1cccc(C(F)(F)F)c1)c1ccc(C(=O)OC)cc1 | 0.134
NC(=O)[C@H]1[C@@H]2C(=O)O[C@@H](c3ccccc3)[C@@H](c3ccccc3)N2[C@@H](c2ccc(O)cc2)[C@]12C(=O)Nc1ccc(C#CCCO)cc12 | 0.0482
O=C(O)[C@@H]1Cc2c([nH]c3ccccc23)[C@@H](c2ccccc2)N1 | -0.0124
COc1cc2c(cc1OC)CN(C(=O)[C@@H]1[C@H]3C(=O)O[C@H](c4ccccc4)[C@H](c4ccccc4)N3[C@H](c3ccccc3OCCO)[C@@]13C(=O)Nc1ccccc13)CC2 | 1.31
CCCC=C(CCC)[C@@H](NS(=O)(=O)c1ccc(-c2ccccc2)cc1)c1ccc(C(=O)OC)cc1 | 0.515
O=C/C=C/c1ccccc1Cl | 0.399
[N-]=[N+]=NCc1ccccc1[C@H]1OC(c2ccc(OCCCO)cc2)=N[C@@]1(Cc1ccccc1N=[N+]=[N-])C(=O)NCc1ccccc1 | 0.174
O=C1c2ccccc2[C@](Cc2ccccc2I)(C(=O)O)[C@H](c2ccc(CO)cc2)N1C1CCCCC1 | 0.589
C=CCC(OC(C)=O)[C@@H]1[C@@H](N(Cc2cc3ccccc3o2)C(=O)Cc2ccc(F)cc2)c2cc(OCCCO)ccc2N1C(=O)c1ccc(-c2ccccc2)cc1 (stereo partly specified) | -0.546
